The source of these data is PubChem BioAssay (EPA / NIEHS).

Molecules are shown by their SMILES. Values joined by “and” are separate entries in the source; they are usually repeats but may differ in a detail not shown here. Equal values may be shown once. Some compounds were tested as several samples or in several runs, with calls that do not always agree. Active and inactive are the calls of the source. Rule for the calls: active = hit-call score of the fitted dose curve at least 0.9, where 1 is the maximum; inactive = score below 0.9.

This assay is described as follows: CCTE_Mundy_HCI_Cortical_Synap_Neur_Matur_BPCount: CCTE's Synaptogenesis and Neurite Maturation Assay in rat cortical cells for Branch Point Count, Mundy Lab (AID 2284211). As to the method:
CCTE_Mundy_HCI_Cortical_Synap&Neurite_Matur is a multiplexed, cell-based-readout assay that uses rat primary cortical cells with measurements taken at 288.33 hours after chemical dosing in a microplate: 96-well plate.CCTE_Mundy_HCI_Cortical_Synap_Neur_Matur_BPCount is one of eight components of the CCTE_Mundy_HCI_Cortical_Synap&Neurite_Matur assay. It measures synaptogenesis and neurite maturation related to number of branch points using High Content Imaging of fluorescently labelled markers.[…] Using a type of morphology reporter, loss -of-signal activity can be used to understand developmental effects.
Cells are plated onto 96 well plates and allowed 2 hr for attachment to the substrate. At days in vitro (DIV) 5, Cytosine Arabinoside (AraC) is added to arrest glial cell growth. Chemicals are dosed and a media change is performed at DIV 7 of differentiation and is continued through DIV 12 when the experiment is terminated. Cells are fixed with […] and Hoechst Dye. Cells are stained using Millipore Mouse anti-MAP2MAB3418 (1:800) and Millipore Rabbit anti-Synaptophysinsc-1750 (1:250) primary antibodies and Alexa Fluor-488 goat anti-mouse and AlexaFluor-546 goat anti-rabbit secondary antibodies to label neuronal cell nuclei, synapses and neurites. A Cellomics ArrayScan VTi HCS Reader is used for automated image acquisition and analysis of neurite outgrowth.
Take `CNC(=O)CSP(=S)(OC)OC`: the AC50 (as a rule, the concentration at which the activity in the assay is half-maximal) is 50 µM (active) and the compound was classed as inactive. For `CC[C@H](C)[C@H]1O[C@]2(C=C[C@@H]1C)C[C@@H]1C[C@@H](C/C=C(\C)[C@@H](O[C@H]3C[C@H](OC)[C@@H](O[C@H]4C[C@H](OC)[C@@H](O)[C@H](C)O4)[C@H](C)O3)[C@@H](C)/C=C/C=C3\CO[C@@H]4[C@H](O)C(C)=C[C@@H](C(=O)O1)[C@]34O)O2` (tested in a mixture with another compound), the AC50 was 0.896 µM (active). As for `O=S(=O)(O)C(F)(F)C(F)(F)C(F)(F)C(F)(F)C(F)(F)C(F)(F)C(F)(F)C(F)(F)F`, the result was inactive. Same read-out and setting: with `CCC(C)(C)C(=O)OC1=C(c2ccc(Cl)cc2Cl)C(=O)OC12CCCCC2` the entry was “inactive”.

Regarding `O=C(O)C(F)(F)C(F)(F)C(F)(F)C(F)(F)C(F)(F)C(F)(F)C(F)(F)F`, the compound was called inactive. Same read-out and setting: with `COP(=S)(OC)Oc1ccc([N+](=O)[O-])cc1` the entry was “inactive”. Consider `COP(=O)(OC)OC=C(Cl)Cl`, for which the half-maximal activity concentration (AC50) was 49 µM (active) and the outcome was inactive. As to `O=S1OCC2C(CO1)C1(Cl)C(Cl)=C(Cl)C2(Cl)C1(Cl)Cl` (centres undefined), the AC50 was 15 µM (active). As for `CC(C)N(C(=O)COc1nnc(C(F)(F)F)s1)c1ccc(F)cc1`, the call was inactive. In the case of `CC1(c2ccc(Oc3ccccc3)cc2)OC(=O)N(Nc2ccccc2)C1=O` (centres undefined), the AC50 is 20.2 µM (active).

For `CC1(C)C(C=C(Cl)Cl)C1C(=O)OC(C#N)c1ccc(F)c(Oc2ccccc2)c1` (centres undefined), the concentration at half-maximal activity (AC50) was 49.9 µM (active) and 15 µM (active). Turning to `O=[N+]([O-])/N=C1\NCCN1Cc1ccc(Cl)nc1`, the result was inactive.
